In PubChem BioAssay (NCI):
Compounds without any hit were thinned out: in the full panel of roughly 79,000, 15% have a hit. A number with no mark means an inactive call. Active and inactive are the calls of the source. No stated cut-off is given here; in the data, active means growth inhibition above about 70%; inactive means the rest.

Columns and labels:
[1] = NCI Yeast Anticancer Drug Screen. Data for the rad50 strain (AID 155);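 further: 0% = growth of vehicle-only cultures of the same strain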; settings: S. cerevisiae rad50 strain growth inhibition; at 50.0 µM; stronger effect = higher value
Outline: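 Growth of the mutant yeast was measured after compound exposure and referenced to vehicle-treated cultures.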

[2] = NCI Yeast Anticancer Drug Screen. Data for the mec2-1 strain (AID 157); settings: S. cerevisiae mec2-1 strain, at 50.0 µM, stronger effect = higher value
Outline: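 mec2-1 yeast strain, carrying an alteration in DNA damage repair or cell cycle control, was exposed to compounds; growth inhibition was measured relative to vehicle-treated controls.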

[3] = NCI Yeast Anticancer Drug Screen. Data for the sgs1 mgt1 strain (AID 161);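 further: 0% = growth of cultures given vehicle only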; settings: S. cerevisiae sgs1 mgt1 strain, at 50.0 µM, stronger effect = higher value
Outline: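 Compounds are added to genetically altered yeast, and growth is compared with cultures given vehicle alone to give percent inhibition.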

[4] = NCI Yeast Anticancer Drug Screen. Data for the cln2 rad14 strain (AID 165);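 further: 0% = growth equal to vehicle treated cultures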; settings: S. cerevisiae cln2 rad14 strain, at 50.0 µM, stronger effect = higher value
Outline: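 Yeast carrying cln2 and rad14 alterations (cell cycle control and DNA damage repair) were exposed to compounds. Growth inhibition was measured against vehicle-treated controls.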

[5] = NCI Yeast Anticancer Drug Screen. Data for the bub3 strain (AID 167); settings: S. cerevisiae bub3 mutant strain, at 50.0 µM, stronger effect = higher value
Outline: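 Whole-cell yeast assay. The mutant strain was incubated with compounds, and growth inhibition was determined by comparison with vehicle-treated cells.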

[6] = NCI Yeast Anticancer Drug Screen. Data for the mlh1 rad18 strain (AID 175); settings: S. cerevisiae mlh1 rad18 strain growth inhibition; at 50.0 µM; stronger effect = higher value
Outline: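 Growth inhibition of the yeast strain was measured after compound exposure and expressed relative to vehicle-treated controls. The strain carries defined defects in DNA damage repair.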

Structure (SMILES)	growth inhibition [1]	growth inhibition [2]	growth inhibition [3]	growth inhibition [4]	growth inhibition [5]	growth inhibition [6]
CC(C)CCCC(C)C1CCC2C3CC(=O)C4C=CCCC4(C)C3CCC12C (configuration not stated)	39.1%	19.5%	27.6%	24%	2.65%	34%
CC(=O)OC(C(=O)N1CC1)C(OC(C)=O)C(OC(C)=O)C(OC(C)=O)C(=O)N1CC1 (configuration not stated)	24.1%	20.9%	25.4%	10.1%	28.6%	29.3%
Cc1ccc(N=Nc2ccc(C)cc2NC(=O)c2ccc(Cl)cc2Cl)cc1	9.2%	-9.7%	9.1%	4.55%	-1.55%	18.2%
CN1CCCC(C(=O)O)(c2ccccc2)CC1 (configuration not stated)	-17.3%	-5.95%	-19.2%	-35.2%	-14.7%	-24.1%
Fc1cccc(C2ON=C(c3ccccc3)N2C23CC4CC(CC(C4)C2)C3)c1 (configuration not stated)	4.9%	-1.85%	6.1%	36.8%	-8.35%	33.9%
CC(=O)OC1CCC2(C)C(CCC3C2CCC2(C)C(c4cccc(=O)o4)CCC32)C1 (configuration not stated)	22.5%	8.9%	11.4%	14.8%	0.35%	2.3%
O=C1C=C(Nc2ccccc2C(=O)CC(=O)C(=O)Nc2ccc(Cl)c(Cl)c2)c2ccccc2C1=O	-14.1%	5.7%	3.2%	-30.9%	-24.2%	-7.15%
CC(C)(C)c1cc(-c2cc(C(C)(C)C)nc(N)n2)nc(N)n1	-4.9%	-14.1%	-14%	-18.7%	-35.3%	-16.4%
O=C(Nc1ccc([N+](=O)[O-])cc1)N(c1ccccc1)c1cc(N2CCOCC2)ccn1	40.7%	16.6%	9.1%	13.8%	5.8%	34.9%
Cc1ccc(Sc2cc([N+](=O)[O-])cc(Sc3ccc(C)cc3)c2Sc2ccc(C)cc2)cc1	22.2%	-24.7%	10.4%	5.25%	1.35%	-11.7%
CC(=O)n1c(=O)c2cc3c(=O)n(-c4cccc(C#N)c4)c(=O)c3cc2c1=O	-25.4%	-19.4%	9.65%	7.65%	4.8%	-9.65%
COCCCN(Cc1cc(OC)c(OC)c(OC)c1)C(=S)Nc1cccc(SC)c1	13.8%	-19.4%	40.5%	25.6%	51.2%	16.6%
ClCCCCOC1CCCCO1 (configuration not stated)	-4.6%	5.35%	4.9%	2.7%	-12.7%	-29.8%
O=c1oc2c(ccc3ccccc32)c(O)c1-c1cccc2ccccc12	99.2% (active)	99.5% (active)	99.5% (active)	99% (active)	97.7% (active)	99.3% (active)
O/N=C\c1cccc[n+]1Cc1ccc2ccccc2c1Br	-1.7%	1.95%	-7.55%	-7.05%	10.7%	-1.75%
Cc1ccc(S(=O)(=O)c2ccc(C)cc2[N+](=O)[O-])cc1	21.8%	-7.5%	18.5%	-4.95%	45.7%	-9.75%
CCC(c1ccc(N(C)C)cc1)c1ccc(N(C)C)cc1	3.8%	-48.9%	1.6%	8.35%	0.05%	4.2%
N#CCC(=O)N/N=C(\C(=O)Nc1ccc(Cl)c(Cl)c1)C1CN(c2ccccc2)N=C1N (configuration not stated)	24.4%	6.9%	-11.8%	-44.4%	0.45%	-8.4%
CC(C#N)(CCl)OS(=O)(=O)CCCl (configuration not stated)	37.4%	21.4%	6.4%	16.9%	48.7%	25.4%

Structure (SMILES)	growth inhibition [1]	growth inhibition [2]	growth inhibition [3]	growth inhibition [4]	growth inhibition [5]	growth inhibition [6]
Nc1nc(N)nc(CNc2c(Br)cc(Br)cc2Br)n1	12%	24.6%	16.5%	-9.25%	-10.2%	4.95%
CCCCc1c[nH]n(C(N)=NCCSCc2nc[nH]c2C)c1=O	-7.15%	-18.4%	-9.95%	-20.2%	-2.45%	-4.75%
COc1ccc2nccc(CO)c2c1	4.95%	-3.4%	-0.8%	-33.2%	5.7%	0.75%
ONc1ncnc2[nH]cc(Br)c12	4%	-6.8%	-5.65%	2.6%	-4.5%	9.7%
CSc1nc(NC2OCC(OC(C)=O)C(OC(C)=O)C2OC(C)=O)c(N=C(C)C(C)=O)c(=O)[nH]1 (configuration not stated)	-3.9%	17.7%	15.2%	4.95%	3.05%	12.8%
CCCCCCCCCCC/C(C)=N/Nc1ccc([N+](=O)[O-])cc1[N+](=O)[O-]	5.65%	-5.15%	2.15%	11.8%	-0.2%	-13%
CC1(C)C2CCC1(C)C(S)C2 (configuration not stated)	7.5%	-1%	-2.75%	-57.1%	-2%	11.9%
Nc1nc(NCCO)c(N=O)c(=O)[nH]1	5.1%	-4.1%	-2.3%	13.4%	10.1%	13.4%
O=[N+]([O-])c1cccc(/C=N\O)c1	-17.8%	-8.45%	-9.9%	-7.45%	-1.2%	-8.4%
COc1cccc(-n2cnc3c(=O)[nH]cnc32)c1	-18.7%	-13.3%	-10.9%	-34.9%	-5.65%	-40%
CC(CCC(=O)O)[C@H]1CCC2[C@@H]3CC[C@@H]4CC(O)CC[C@]4(C)C3CC[C@@]21C (some centres not stated)	-31.1%	-18.1%	-13.8%	-0.1%	-16.1%	-26.7%
C/C=C/C(=O)OCCC(C)OC(=O)/C=C/C (configuration not stated)	26.1%	-30.4%	19.4%	17.4%	15.9%	5.25%
CCOC(=O)NN(C(=O)OCC)c1c(NN)n(C)c(=O)n(C)c1=O	2.7%	-19.7%	9.2%	-10.4%	12.4%	-11.5%
COc1ccc2cc(-c3ccc(OC)c(OC)c3)c(=O)oc2c1	-12.4%	-9.9%	-7.65%	-8.9%	-7.15%	-18.2%
CN1C(=O)C2CSCN2C1=S (configuration not stated)	-38%	-7.7%	-5.4%	-12.3%	-13.6%	5.1%
COC(=O)C1=COC(OC2OC(CO)C(O)C(O)C2O)C2C(C)CC(=O)C12 (configuration not stated)	-39.2%	-39%	-22.4%	20.6%	-29.9%	-20.4%
Cc1cnc(N/N=C/c2c(CO)cnc(C)c2O)s1	20.6%	9.85%	7.25%	11.6%	2.75%	23.6%
CCC1CCC2c3c([nH]c4ccccc34)C3C(=O)N(c4ccc(OC)cc4)C(=O)C3C2C1 (configuration not stated)	-13.1%	-10.6%	3.5%	6.65%	2.05%	24.4%
